Among the data in PMC7862700, “An all-to-all approach to the identification of sequence-specific readers for epigenetic DNA modifications on cytosine” are binding signal values, retold here.

Holding throughout (assay): DAPPL (digital affinity profiling via proximity ligation, sequencing); 10 mM Tris-HCl pH 7.5, 50 mM NaCl, 1 mM DTT, 4% glycerol, room temperature, 30 min; GST-TFs on glutathione beads, 16-mer random dsDNA library, 0.1% formaldehyde crosslink after washing; high values mean tight binding
Conditions in all cases: protein: recombinant; tags: N-terminal GST; dsDNA, one strand shown

In one assay the target is T1, FLI1 (Homo sapiens, UniProt Q01543 1-452).
T1 sequence: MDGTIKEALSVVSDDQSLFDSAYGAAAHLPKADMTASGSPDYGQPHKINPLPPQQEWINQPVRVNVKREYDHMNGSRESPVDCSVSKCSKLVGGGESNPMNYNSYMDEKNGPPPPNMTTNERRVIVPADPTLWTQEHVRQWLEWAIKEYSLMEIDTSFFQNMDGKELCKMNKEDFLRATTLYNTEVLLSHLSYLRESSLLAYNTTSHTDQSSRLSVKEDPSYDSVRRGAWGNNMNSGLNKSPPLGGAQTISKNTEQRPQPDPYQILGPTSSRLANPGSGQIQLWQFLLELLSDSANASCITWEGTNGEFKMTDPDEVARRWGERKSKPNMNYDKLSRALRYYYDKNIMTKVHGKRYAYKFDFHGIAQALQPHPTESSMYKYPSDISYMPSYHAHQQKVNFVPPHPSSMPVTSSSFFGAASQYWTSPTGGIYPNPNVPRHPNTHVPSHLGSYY
In outline:
(§1)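 In yeast, human transcription factors were expressed with a GST fusion, then pulled down on glutathione beads and given DNA barcodes. Pooled with a tag-only sample, they were exposed to 200 nmole of a 16-mer random double-stranded DNA library (Tris/NaCl/DTT/glycerol buffer, room temperature, 30 min), washed, crosslinked with 0.1% formaldehyde, proximity-ligated using BsaI/T4 ligase for 1 h at 37 °C, PCR-amplified and read on an Illumina NextSeq500. Each hexamer's frequency of reads for a factor, divided by the matching frequency for the tag-only sample, gives the binding signal.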

For the next assay, the target named is T2, ELK1 (Homo sapiens, UniProt P19419 1-428).
T2 sequence: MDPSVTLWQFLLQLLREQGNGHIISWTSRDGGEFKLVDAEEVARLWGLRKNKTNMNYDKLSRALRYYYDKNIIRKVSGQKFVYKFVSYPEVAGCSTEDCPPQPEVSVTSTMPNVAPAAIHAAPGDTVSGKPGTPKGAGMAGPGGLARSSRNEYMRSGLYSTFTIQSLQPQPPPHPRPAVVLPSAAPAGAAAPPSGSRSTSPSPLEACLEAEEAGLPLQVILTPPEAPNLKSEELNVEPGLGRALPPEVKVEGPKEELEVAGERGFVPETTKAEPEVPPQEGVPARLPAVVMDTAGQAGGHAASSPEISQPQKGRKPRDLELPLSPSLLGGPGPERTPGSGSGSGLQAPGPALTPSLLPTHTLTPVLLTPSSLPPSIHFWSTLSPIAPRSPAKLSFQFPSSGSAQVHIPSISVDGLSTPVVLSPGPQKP
In outline: as §1

The target of a further assay is T3, GABPA (Homo sapiens, UniProt Q06546 1-454).
T3 sequence: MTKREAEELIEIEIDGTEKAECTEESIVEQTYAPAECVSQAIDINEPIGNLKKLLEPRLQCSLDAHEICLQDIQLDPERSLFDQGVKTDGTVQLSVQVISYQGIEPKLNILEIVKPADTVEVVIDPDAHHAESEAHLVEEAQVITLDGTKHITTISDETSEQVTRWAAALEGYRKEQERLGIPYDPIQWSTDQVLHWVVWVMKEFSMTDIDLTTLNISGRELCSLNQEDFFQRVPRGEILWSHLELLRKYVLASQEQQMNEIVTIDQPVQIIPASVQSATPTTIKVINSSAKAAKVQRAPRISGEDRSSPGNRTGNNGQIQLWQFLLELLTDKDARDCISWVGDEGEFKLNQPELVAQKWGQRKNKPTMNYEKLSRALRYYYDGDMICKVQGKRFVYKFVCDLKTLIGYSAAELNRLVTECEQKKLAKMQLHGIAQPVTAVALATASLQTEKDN
In outline: as §1

The target of another assay is T4, ERG (Homo sapiens, UniProt P11308 1-479).
T4 sequence: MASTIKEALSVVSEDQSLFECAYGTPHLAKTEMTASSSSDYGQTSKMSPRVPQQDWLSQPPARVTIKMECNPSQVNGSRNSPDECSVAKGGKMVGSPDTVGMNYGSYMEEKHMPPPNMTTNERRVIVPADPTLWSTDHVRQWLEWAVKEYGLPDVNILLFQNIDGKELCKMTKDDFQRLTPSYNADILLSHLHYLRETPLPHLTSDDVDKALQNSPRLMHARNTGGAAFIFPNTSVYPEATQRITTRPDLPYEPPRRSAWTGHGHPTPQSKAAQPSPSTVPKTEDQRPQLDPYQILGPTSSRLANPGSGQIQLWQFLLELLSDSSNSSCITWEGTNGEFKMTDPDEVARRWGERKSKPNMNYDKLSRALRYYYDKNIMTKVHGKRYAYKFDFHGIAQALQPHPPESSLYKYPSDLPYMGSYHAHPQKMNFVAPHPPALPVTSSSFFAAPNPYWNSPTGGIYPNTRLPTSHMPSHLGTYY
The method in brief:
as §1

Another assay addresses ELF1 (Homo sapiens, UniProt P32519 1-619). In outline: as §1
A further assay addresses T5, EHF (Homo sapiens, UniProt Q9NZC4 1-300).
T5 sequence: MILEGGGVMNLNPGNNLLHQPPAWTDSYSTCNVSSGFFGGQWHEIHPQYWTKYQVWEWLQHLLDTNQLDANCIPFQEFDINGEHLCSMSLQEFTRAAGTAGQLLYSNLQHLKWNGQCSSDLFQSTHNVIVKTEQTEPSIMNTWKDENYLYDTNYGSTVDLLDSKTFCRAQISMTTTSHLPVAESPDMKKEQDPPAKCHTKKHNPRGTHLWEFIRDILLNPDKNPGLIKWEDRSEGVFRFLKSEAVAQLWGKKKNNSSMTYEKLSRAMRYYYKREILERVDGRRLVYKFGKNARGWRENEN
The method in brief:
as §1

In the next assay the target is SPI1 (Homo sapiens, UniProt P17947 1-270). The method in brief: as §1
A further assay deals with SPIB (Homo sapiens, UniProt Q01892 1-262). In outline: as §1
A further assay addresses T6, ELK3 (Homo sapiens, UniProt P41970 1-407).
T6 sequence: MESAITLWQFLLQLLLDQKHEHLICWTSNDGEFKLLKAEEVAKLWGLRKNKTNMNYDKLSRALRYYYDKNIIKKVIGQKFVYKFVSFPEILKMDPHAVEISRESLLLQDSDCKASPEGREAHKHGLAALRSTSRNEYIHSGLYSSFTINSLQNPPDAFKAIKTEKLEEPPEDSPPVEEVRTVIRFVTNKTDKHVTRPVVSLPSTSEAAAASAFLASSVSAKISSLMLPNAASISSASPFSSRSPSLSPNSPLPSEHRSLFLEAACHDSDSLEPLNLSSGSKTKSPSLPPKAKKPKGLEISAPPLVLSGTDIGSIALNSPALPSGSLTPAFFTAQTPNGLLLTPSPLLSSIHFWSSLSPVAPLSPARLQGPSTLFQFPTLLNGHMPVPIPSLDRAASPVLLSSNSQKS
The method in brief: as §1

Sequence of SPIB (Q01892 whole entry): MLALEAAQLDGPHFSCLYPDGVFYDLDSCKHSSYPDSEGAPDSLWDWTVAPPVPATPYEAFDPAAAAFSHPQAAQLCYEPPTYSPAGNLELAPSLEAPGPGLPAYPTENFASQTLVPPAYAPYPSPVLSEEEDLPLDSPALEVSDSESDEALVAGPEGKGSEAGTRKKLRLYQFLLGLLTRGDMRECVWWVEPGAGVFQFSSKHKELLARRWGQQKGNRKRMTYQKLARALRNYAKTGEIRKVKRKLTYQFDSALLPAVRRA
Sequence of ELF1 (P32519 whole entry): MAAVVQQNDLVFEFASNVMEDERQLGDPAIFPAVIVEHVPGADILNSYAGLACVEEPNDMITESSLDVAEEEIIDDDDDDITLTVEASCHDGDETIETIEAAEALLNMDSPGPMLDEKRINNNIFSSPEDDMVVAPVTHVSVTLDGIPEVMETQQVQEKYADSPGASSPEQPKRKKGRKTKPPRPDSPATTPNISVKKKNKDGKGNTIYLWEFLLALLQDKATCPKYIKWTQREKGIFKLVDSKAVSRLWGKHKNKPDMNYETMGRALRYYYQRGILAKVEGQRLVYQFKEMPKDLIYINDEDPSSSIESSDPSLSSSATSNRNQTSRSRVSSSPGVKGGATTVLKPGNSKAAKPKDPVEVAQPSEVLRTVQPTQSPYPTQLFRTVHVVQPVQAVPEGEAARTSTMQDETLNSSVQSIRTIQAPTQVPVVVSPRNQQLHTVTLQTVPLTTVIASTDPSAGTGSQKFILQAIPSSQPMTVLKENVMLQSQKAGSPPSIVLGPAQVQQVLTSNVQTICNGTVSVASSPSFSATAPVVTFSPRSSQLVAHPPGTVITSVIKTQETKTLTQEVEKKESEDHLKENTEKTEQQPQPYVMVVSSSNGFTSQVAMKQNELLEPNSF

Take TTACGG: the binding signal with FLI1 was 1.3 fold enrichment (6-mer frequency, TF over GST control); with ELK1, 1.23 fold enrichment (6-mer frequency, TF over GST control); with GABPA, 1.22 fold enrichment (6-mer frequency, TF over GST control); in the assay with ERG, 1.31 fold enrichment (6-mer frequency, TF over GST control); with ELF1 it was 1.26 fold enrichment (6-mer frequency, TF over GST control); with EHF, 1.31 fold enrichment (6-mer frequency, TF over GST control). The binding signal with SPI1 was 1.37 fold enrichment (6-mer frequency, TF over GST control); in the assay with SPIB, 1.38 fold enrichment (6-mer frequency, TF over GST control); in the assay with ELK3, 1.48 fold enrichment (6-mer frequency, TF over GST control).
Regarding GAAATA, the binding signal with FLI1 was 1.45 fold enrichment (6-mer frequency, TF over GST control); in the assay with ELK1, 1.42 fold enrichment (6-mer frequency, TF over GST control); in the assay with GABPA it was 1.48 fold enrichment (6-mer frequency, TF over GST control); in the assay with ERG, 1.61 fold enrichment (6-mer frequency, TF over GST control); with ELF1, 1.45 fold enrichment (6-mer frequency, TF over GST control); with EHF it was 1.64 fold enrichment (6-mer frequency, TF over GST control). Also, the binding signal in the assay with SPI1 was 1.49 fold enrichment (6-mer frequency, TF over GST control); with SPIB it was 1.54 fold enrichment (6-mer frequency, TF over GST control); with ELK3 it was 1.5 fold enrichment (6-mer frequency, TF over GST control).
For ACTACC, the binding signal with FLI1 is 1.61 fold enrichment (6-mer frequency, TF over GST control); with ELK1 it was 1.72 fold enrichment (6-mer frequency, TF over GST control); with GABPA it was 1.67 fold enrichment (6-mer frequency, TF over GST control); in the assay with ERG, 1.63 fold enrichment (6-mer frequency, TF over GST control); with ELF1 it was 1.71 fold enrichment (6-mer frequency, TF over GST control); with EHF it was 1.51 fold enrichment (6-mer frequency, TF over GST control). For the same sequence, the binding signal with SPI1 was 1.69 fold enrichment (6-mer frequency, TF over GST control); with SPIB, 1.69 fold enrichment (6-mer frequency, TF over GST control); in the assay with ELK3 it was 1.63 fold enrichment (6-mer frequency, TF over GST control).
Regarding ATGGTA, the binding signal is 1.39 fold enrichment (6-mer frequency, TF over GST control) with FLI1; 1.44 fold enrichment (6-mer frequency, TF over GST control) in the assay with ELK1; 1.39 fold enrichment (6-mer frequency, TF over GST control) with GABPA; 1.33 fold enrichment (6-mer frequency, TF over GST control) with ERG; 1.36 fold enrichment (6-mer frequency, TF over GST control) with ELF1; 1.43 fold enrichment (6-mer frequency, TF over GST control) with EHF. Moreover, the binding signal in the assay with SPI1 was 1.23 fold enrichment (6-mer frequency, TF over GST control); in the assay with SPIB, 1.42 fold enrichment (6-mer frequency, TF over GST control); with ELK3, 1.36 fold enrichment (6-mer frequency, TF over GST control).
As for TTGACA, the binding signal in the assay with FLI1 was 1.38 fold enrichment (6-mer frequency, TF over GST control); with ELK1, 1.37 fold enrichment (6-mer frequency, TF over GST control); with GABPA, 1.44 fold enrichment (6-mer frequency, TF over GST control); with ERG, 1.34 fold enrichment (6-mer frequency, TF over GST control); with ELF1, 1.37 fold enrichment (6-mer frequency, TF over GST control); with EHF it was 1.29 fold enrichment (6-mer frequency, TF over GST control). Moreover, the binding signal was 1.25 fold enrichment (6-mer frequency, TF over GST control) in the assay with SPI1; 1.28 fold enrichment (6-mer frequency, TF over GST control) with SPIB; 1.28 fold enrichment (6-mer frequency, TF over GST control) in the assay with ELK3.
For AATGAT, the binding signal in the assay with FLI1 is 1.08 fold enrichment (6-mer frequency, TF over GST control); in the assay with ELK1, 1.22 fold enrichment (6-mer frequency, TF over GST control); with GABPA it was 1.15 fold enrichment (6-mer frequency, TF over GST control); with ERG, 1.14 fold enrichment (6-mer frequency, TF over GST control); with ELF1, 1.19 fold enrichment (6-mer frequency, TF over GST control); with EHF it was 1.2 fold enrichment (6-mer frequency, TF over GST control). The binding signal in the assay with SPI1 is 1.16 fold enrichment (6-mer frequency, TF over GST control); with SPIB, 1.12 fold enrichment (6-mer frequency, TF over GST control); in the assay with ELK3 it was 1.19 fold enrichment (6-mer frequency, TF over GST control).
As for TCTGGC, the binding signal with FLI1 is 1.36 fold enrichment (6-mer frequency, TF over GST control); in the assay with ELK1 it was 1.26 fold enrichment (6-mer frequency, TF over GST control); with GABPA, 1.29 fold enrichment (6-mer frequency, TF over GST control); in the assay with ERG, 1.27 fold enrichment (6-mer frequency, TF over GST control); in the assay with ELF1 it was 1.14 fold enrichment (6-mer frequency, TF over GST control); with EHF, 1.22 fold enrichment (6-mer frequency, TF over GST control). In addition, the binding signal was 1.25 fold enrichment (6-mer frequency, TF over GST control) with SPI1; 1.09 fold enrichment (6-mer frequency, TF over GST control) with SPIB; 1.18 fold enrichment (6-mer frequency, TF over GST control) with ELK3.
